Our source for the Potency values is PubChem BioAssay (NCATS).

Inconclusive results are not listed. Where a call stands in place of a potency, no number is given. Active and inactive are the calls of the source. The call rests on the fitted dose curve; in most records, active means well fitted inhibition curve with a large enough effect; inconclusive means small, poorly fitted or top-dose-only effect; inactive means flat fitted curve, though single readings scatter.
Potency means the concentration at half of the fitted maximal effect.

One assay relates to JCK. Nature of the assay: qHTS profiling for inhibitors of Plasmodium falciparum proliferation (AID 504749). Further: nearly all actives have a fitted effect of over 60% in size. The note with it: P. falciparum in erythrocytes, SYBR Green DNA, 72 h; series mostly up to 28.7 µM. Put shortly:
(§1)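 Parasite proliferation within erythrocytes, 72 h exposure. Endpoint: SYBR Green I fluorescence after overnight lysis at room temperature. Controls: 0.29 uM artemisinin, DMSO.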
As to `CN1CCN(C2=Nc3cc(F)ccc3Cc3ccccc32)CC1`, the Potency entry is “inactive”.
Still for that read-out and setting: then `CCCCCCCCCCCCOCCOCCOCCOCCOCCOCCOCCOCCOCCO`, with “inactive”; and `CN(Cc1ccc(C(C)(C)C)cc1)Cc1cccc2ccccc12`, with “inactive”; and `CN1CCN(c2c(F)cc3c(=O)c(C(=O)O)cn4c3c2SCC4)CC1`, with “inactive”.
Turning to `C/C=C/c1ccc(O)c(OC)c1`, the Potency result was “inactive”.
Still for that read-out and setting: then `O=C(Oc1cccc2cccnc12)c1ccccc1`, with “inactive”; and `CC(=O)O[C@H]1C[C@@H]2CC[C@@H]3[C@H](CC[C@@]4(C)[C@H]3C[C@H]([N+]3(C)CCCCC3)[C@@H]4OC(C)=O)[C@@]2(C)C[C@@H]1N1CCCCC1`, with “inactive”.
Consider `C=CCN1CCc2nc(N)sc2CC1`, for which the Potency entry was “inactive”.
Same read-out and setting: then `C#C[C@]1(O)CC[C@H]2[C@@H]3CCc4cc(OC)ccc4[C@H]3CC[C@@]21C`, with “inactive”; and `NC(N)=NCc1cccc(I)c1`, with “inactive”; and `CO[C@]12C[C@@H](COC(=O)c3cncc(Br)c3)CN(C)[C@@H]1Cc1cn(C)c3cccc2c13`, with “inactive”.
Still for that read-out and setting: the result for `Cc1cc(-c2ccccc2)nnc1NCCN1CCOCC1` reads “inactive”; that for `NC1CCN(c2nc3c(cc2F)c(=O)c(C(=O)O)cn3-c2ccc(F)cc2F)C1` (stereo not given), “inactive”.
The same measure, in the same setting: then `NCCNc1cccc2ccccc12`, with “inactive”; and `CCCCc1cc2ccccc2c(OCCN(C)C)n1`, with “inactive”.
For `CCNC(=O)NCc1cccc(Cl)c1`, the Potency result is “inactive”.
The same measure, in the same setting: then `CC(C)=CCOc1ccc(/C=C/C(=O)c2ccc(OCC=C(C)C)cc2OCC(=O)O)cc1`, with “inactive”; and `CC[N+](C)(CC)CCOC(=O)C(O)(c1ccccc1)C1CCCCC1` (stereo not given), with “inactive”; and `CC(=O)OCC(=O)[C@H]1CC[C@H]2[C@@H]3CCC4=CC(=O)CC[C@]4(C)[C@H]3CC[C@]12C`, with “inactive”.
For the compound `COC(=O)C(c1ccccc1Cl)N1CCc2sccc2C1` (stereo not given), the Potency entry is “inactive”.
The same measure, in the same setting: then `CC1CCc2c(N3CCC(O)CC3)c(F)cc3c(=O)c(C(=O)O)cn1c23` (stereo not given), with “inactive”; and `CN1CCC(OC(c2ccccc2)c2ccccc2)CC1`, with “inactive”.
Same read-out and setting: then `CCN(CC)CCOc1ccccc1C(=O)CCc1ccccc1`, with “inactive”; and `CN(C)C(=O)Nc1ccc(Cl)c(Cl)c1`, with “inactive”; and `CC(C)[N+](C)(C)CC(O)COc1cccc2ccccc12` (stereo not given), with “inactive”.
On the same count and under the same terms, then `CCOCCn1c(N2CCCN(C)CC2)nc2ccccc21`, with “inactive”; and `O=[N+]([O-])c1cccc(S(=O)(=O)NCCNS(=O)(=O)c2cccc([N+](=O)[O-])c2)c1`, with “inactive”.
`C[N+]1(C)CCC(=C(c2ccccc2)c2ccccc2)CC1`: the Potency result is “inactive”.
`CN1CCN(c2cc3c(cc2F)c(=O)c(C(=O)O)cn3-c2ccc(F)cc2)CC1`: the Potency result is “inactive”.
The same measure, in the same setting: the result for `O=C1C(O)=C(O)C(=O)C(O)=C1O` reads “inactive”; that for `OC(C#CCN1CCCC1)(c1ccccc1)c1ccccc1`, “inactive”.
Still for that read-out and setting: then `COc1ccc(CCN(C)CCCN2CCc3cc(OC)c(OC)cc3CC2=O)cc1OC`, with “inactive”.
With `O=C(O)C1(C(=O)O)CCC1.[NH2-].[NH2-].[Pt+2]`, the Potency entry is “inactive”.
In the case of `OCCOCCN1CCN(C2=Nc3ccccc3Sc3ccccc32)CC1`, the Potency result is “inactive”.

The next assay concerns N140. The description is as above. The following applies: P. falciparum in erythrocytes, SYBR Green DNA, 72 h; series mostly up to 28.7 µM. Put shortly: as §1
Turning to `COc1ccc(C(Cl)=C(c2ccc(OC)cc2)c2ccc(OC)cc2)cc1`, the Potency is 15.8 µM (active).
Still for that read-out and setting: then `CN(Cc1ccc(C(C)(C)C)cc1)Cc1cccc2ccccc12`, with “inactive”; and `C/C=C/c1ccc(O)c(OC)c1`, with “inactive”.
Same read-out and setting: then `O=C(Oc1cccc2cccnc12)c1ccccc1`, with “inactive”; and `CCN(CC)CCOC(=O)C1(c2ccccc2)CCCC1`, with “inactive”.
As to `CC(=O)O[C@H]1C[C@@H]2CC[C@@H]3[C@H](CC[C@@]4(C)[C@H]3C[C@H]([N+]3(C)CCCCC3)[C@@H]4OC(C)=O)[C@@]2(C)C[C@@H]1N1CCCCC1`, the Potency result is “inactive”.
On the same count and under the same terms, the result for `C=CCN1CCc2nc(N)sc2CC1` reads “inactive”; that for `C#C[C@]1(O)CC[C@H]2[C@@H]3CCc4cc(OC)ccc4[C@H]3CC[C@@]21C`, “inactive”.
With `NC(N)=NCc1cccc(I)c1`, the Potency entry was “inactive”.
On to `Cc1cc(-c2ccccc2)nnc1NCCN1CCOCC1`, for which the Potency result is “inactive”.
`NCCNc1cccc2ccccc12`: the Potency entry is “inactive”.
Still for that read-out and setting: the result for `CCCCc1cc2ccccc2c(OCCN(C)C)n1` reads “inactive”; that for `CCNC(=O)NCc1cccc(Cl)c1`, “inactive”; that for `CC(C)=CCOc1ccc(/C=C/C(=O)c2ccc(OCC=C(C)C)cc2OCC(=O)O)cc1`, “inactive”.
On to `CC[N+](C)(CC)CCOC(=O)C(O)(c1ccccc1)C1CCCCC1` (stereo not given), for which the Potency result is “inactive”.
With `CC(=O)OCC(=O)[C@H]1CC[C@H]2[C@@H]3CCC4=CC(=O)CC[C@]4(C)[C@H]3CC[C@]12C`, the Potency entry is “inactive”.
The same measure, in the same setting: then `Oc1ccc(Cl)cc1Cc1cc(Cl)ccc1O`, with 11.2 µM (active); and `CC(C)[N+](C)(C)CC(O)COc1cccc2ccccc12` (stereo not given), with “inactive”; and `CCOCCn1c(N2CCCN(C)CC2)nc2ccccc21`, with “inactive”.
On the same count and under the same terms, then `O=[N+]([O-])c1cccc(S(=O)(=O)NCCNS(=O)(=O)c2cccc([N+](=O)[O-])c2)c1`, with “inactive”; and `C[N+]1(C)CCC(=C(c2ccccc2)c2ccccc2)CC1`, with “inactive”; and `O=C1C(O)=C(O)C(=O)C(O)=C1O`, with “inactive”.
With `OC(C#CCN1CCCC1)(c1ccccc1)c1ccccc1`, the Potency was 11.2 µM (active).
In the case of `COc1ccc(CCN(C)CCCN2CCc3cc(OC)c(OC)cc3CC2=O)cc1OC`, the Potency result is “inactive”.
Still for that read-out and setting: the result for `O=C(O)C1(C(=O)O)CCC1.[NH2-].[NH2-].[Pt+2]` reads “inactive”; that for `OCCOCCN1CCN(C2=Nc3ccccc3Sc3ccccc32)CC1`, “inactive”.
